# Screening data from PubChem.
# In the library only some 2.2% were active in any assay of this set; here they are far more common.
# Efflux pump mplx: inhibitors of Candida antifungal efflux pumps expressed in yeast | S. cerevisiae Candida pump triplex, Nile Red efflux | inhibition, % at 10 µM | 330,000 tested, 0.44% active;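 active means plate passing quality check with inhibition over a set limit, or well fluorescence over plate mean plus 4 SD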;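 further: Nile Red retained in pooled yeast measured as flow cytometry median fluorescence; higher means more Nile Red kept so more efflux inhibition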
# Mot1-301 SUMO: SUMOylation pathway inhibition by Mot1-301 growth rescue | 320,000 tested, 1% active | growth rescue, % at 18.8 µM | AID 2716 | S. cerevisiae Mot1-301 growth rescue, ATP luminescence, 38.5C; percent above DMSO median, 100 means doubled;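 active means every valid replicate shows activation above 250% relative to neutral control wells; inactive means the rest, any valid replicate at or below 250%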
# SKN-1 block: C. elegans SKN-1 inhibition | inhibition, % at 21.8 µM | AID 624304 | C. elegans VP596 Pgst-4::GFP/RFP ratio, acrylamide-induced, 24 h | 360,000 tested, 0.49% active;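 active means interference check ratio from 0.5 to 1.5 plus GFP to RFP signal ratio inhibition reaching or exceeding a fixed threshold, cut at about 30% in these data, passing the limit was not always enough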
# sPLA2-III inh: Blocks human group III sPLA2 activity; Q9NZ20; QFRET BODIPY PC-A2 liposome hydrolysis, fluorescence; inhibition, % at 12.2 µM; 370,000 tested, 0.56% active; AID 743126;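 active means inhibition above mean plus 3 SD of compounds lying within the high and low control bounds, cut at about 19% in these data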
# Target sequence (Q9NZ20 whole entry, looked up): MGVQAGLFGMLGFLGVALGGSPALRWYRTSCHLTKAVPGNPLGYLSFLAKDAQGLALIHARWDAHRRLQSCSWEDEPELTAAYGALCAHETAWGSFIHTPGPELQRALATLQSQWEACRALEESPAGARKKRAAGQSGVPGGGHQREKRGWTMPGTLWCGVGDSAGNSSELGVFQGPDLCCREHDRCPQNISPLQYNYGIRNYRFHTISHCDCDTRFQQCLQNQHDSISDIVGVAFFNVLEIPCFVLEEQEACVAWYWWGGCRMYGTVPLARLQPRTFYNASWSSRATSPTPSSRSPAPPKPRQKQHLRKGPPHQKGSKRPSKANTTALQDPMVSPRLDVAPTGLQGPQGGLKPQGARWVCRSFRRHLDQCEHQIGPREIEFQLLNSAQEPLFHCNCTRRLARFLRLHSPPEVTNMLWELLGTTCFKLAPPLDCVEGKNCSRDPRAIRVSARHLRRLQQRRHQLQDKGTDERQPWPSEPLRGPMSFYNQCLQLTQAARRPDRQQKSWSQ
# Cmpd fluor yeast: counter-screen for efflux pump inhibitors: compound fluorescence; shares compounds with Efflux pump mplx; S. cerevisiae AD/pABC3, flow cytometry; fluorescence ratio to DMSO, % at 10 µM; 1,700 tested, 4% active; AID 588517;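 active means fluorescence ratio to DMSO above its plate's cutoff, the plate mean ratio plus 5 SD, cut at about 210% in these data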;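 further: unstained yeast with no Nile Red so the signal is compound autofluorescence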
# Mdr1 pump inh: inhibitors of Candida albicans Mdr1 efflux pump; shares compounds with Efflux pump mplx; S. cerevisiae AD/CaMDR1, Nile Red efflux, flow cytometry; inhibition, % at 10 µM; 1,700 tested, 1% active; in the data active means inhibition above about 26%;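 further: higher means more Nile Red retained so more efflux inhibition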
# Cdr2 pump inh: inhibitors of Candida albicans Cdr2 efflux pump; shares compounds with Efflux pump mplx; S. cerevisiae AD/CaCDR2, Nile Red retention, flow cytometry; Nile Red retention ratio vs DMSO, % at 10 µM; 1,700 tested, 4% active; AID 588520; in the data active means Nile Red retention ratio vs DMSO above about 190%;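 further: higher ratio means more blocking of Cdr2 efflux of the dye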
# CaCdr1 efflux inh: Candida Cdr1 efflux pump inhibition; 1,700 tested, 1% active; inhibition, % at 10 µM; S. cerevisiae AD/CaCDR1, Nile Red efflux, flow cytometry; shares compounds with Efflux pump mplx;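 active means inhibition above the screen-wide mean plus twice its standard deviation, cut at about 32% in these data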
# Numbers stand for hits; . = inactive; / = no result given; + = active, no number.
SMILES,Efflux pump mplx,Mot1-301 SUMO,SKN-1 block,sPLA2-III inh,Cmpd fluor yeast,Mdr1 pump inh,Cdr2 pump inh,CaCdr1 efflux inh
NC(=O)c1ccc(NC(=O)c2ccc(CN3CCOCC3)cc2)cc1,.,.,.,.,/,/,/,/
COC(=O)[C@]12C[C@H](CC(=O)NCc3cccc(C(F)(F)F)c3)C(=O)N(Cc3ccc(Cl)cc3Cl)C1=C[C@H](C(C)C)O[C@@H]2C1CC1,/,/,/,.,/,/,/,/
CCC(=O)N1Cc2cc(C(=O)NCC(F)(F)F)nc(-c3cccc(-c4cncnc4)c3)c2[C@@H]1CCO,/,/,.,.,/,/,/,/
COc1ccc(C2Nc3ccccc3C(=O)N2Cc2ccccc2)cc1COc1ccc(NC(C)=O)cc1 (configuration not stated),/,/,/,.,/,/,/,/
COc1ccc(-c2cc(C(=O)Nc3ccc(OC)c(OC)c3)no2)cc1,1.4,.,.,.,.,.,.,.
O=C1/C(=C/c2ccc(F)cc2)SC(=S)N1Nc1ncc(C(F)(F)F)cc1Cl,.,.,.,.,.,.,.,.
O=C(O)c1cc(-c2ccc(Cl)c(Cl)c2)n(-c2ccccc2)n1,.,.,.,.,/,/,/,/
CCCCOc1ccc(NC2=NC3(CCCC3)N=C(N)N2)cc1,0.6,.,.,.,.,.,.,.
Cc1ccc(/C=N/NC(=O)c2cc(-c3ccc(C)o3)[nH]n2)cc1,.,.,.,.,/,/,/,/
Cc1cc(C)nc(N/N=C/c2ccccc2Cl)n1,.,.,.,.,/,/,/,/
Cc1nn(C)c(Sc2ccccc2N)c1[N+](=O)[O-],0.9,.,.,.,.,.,.,.
COc1ccc2ccccc2c1/C=N/NC(=O)c1nnn(-c2nonc2N)c1C(C)C,.,.,.,.,/,/,/,/
O=C(COC(=O)[C@H](Cc1ccccc1)NC(=O)c1cccs1)NC1CCCCC1,18,.,.,.,.,.,.,.
COc1ccc(CNC(=O)C(=O)NCC2OCCN2S(=O)(=O)c2ccc(C)cc2)cc1 (configuration not stated),.,.,.,.,.,.,.,.
O=C(NN1C(=O)C2C3c4ccccc4C(c4ccccc43)C2C1=O)c1ccc(Cl)cc1 (configuration not stated),8.9,.,.,.,.,.,.,.
O=c1c2ccccc2[nH]c(=S)n1CCN1CCc2ccccc2C1,0.8,.,.,.,.,.,.,.
O=C(COC(=O)c1ccc(Cl)nc1)Nc1c(Cl)cccc1C(F)(F)F,0.5,.,.,.,.,.,.,.
O=C(NNc1ccccc1)C(=O)NNS(=O)(=O)c1ccc(CCCl)cc1,.,.,.,.,/,/,/,/
COc1ccc(/C=N/OCC(=O)Nc2ccc3c(c2)OCO3)c(OC)c1,.,.,.,.,/,/,/,/
O=C1NC(=S)S/C1=C\c1ccc(SCc2ccco2)o1,4.7,.,.,/,.,.,.,.
CC(=O)N1CCN(c2ccc(N3CCN(Cc4ccccc4)[C@@H](C)C3)c(C)c2)[C@@H](C)C1,/,/,/,.,/,/,/,/
O=C(C(=O)N1CCC(CNS(=O)(=O)Cc2ccccc2)CC1)c1cccs1,/,/,/,.,/,/,/,/
COc1cccc(-c2cc(C(=O)Nc3c(C)nn(Cc4ccccc4)c3C)no2)c1,.,.,.,/,/,/,/,/
Nc1ccc(C(=O)Oc2ccc([N+](=O)[O-])cc2)c(O)c1,.,.,/,/,/,/,/,/
CCCCNC(=O)C[C@H]1C[C@@]2(C(=O)OC)C(=C[C@H](C(C)(C)C)O[C@@H]2C)N(Cc2ccco2)C1=O,/,/,/,.,/,/,/,/
SMILES,Efflux pump mplx,Mot1-301 SUMO,SKN-1 block,sPLA2-III inh,Cmpd fluor yeast,Mdr1 pump inh,Cdr2 pump inh,CaCdr1 efflux inh
CCCCOC(=O)c1ccc(NC(C)=O)cc1,0.6,.,.,.,.,.,.,.
O=c1[nH]c(S)c(/C=C2\C=Nc3ccccc32)s1,0.5,.,.,.,.,.,.,.
CC(C)Cn1c(SC(C)C(=O)NCC2CCCO2)nc2ccc(Cl)cc2c1=O (configuration not stated),.,.,.,.,/,/,/,/
CCC1=NN2C(=N)/C(=C/c3c(C)nn(-c4ccccc4)c3Cl)C(=O)N=C2S1,23,.,.,.,.,.,.,.
Cc1cc(C)c(S(=O)(=O)Nc2ccc(O)c(Sc3ncn[nH]3)c2)c(C)c1,11,.,.,.,.,.,.,.
COc1ccccc1NC(=O)c1ccc(NC(=O)COC(=O)c2cccnc2Cl)cc1,.,.,.,.,/,/,/,/
CCCc1nnc(NC(=O)COc2ccc3c(c2)OCO3)s1,93,.,.,.,.,.,.,.
O=C(NC1CCCCC1)c1cc2ccccc2cc1O,1.1,.,.,.,.,.,.,.
Cc1cc(C(=O)CN2C(=O)NC3(CCCc4sccc43)C2=O)c(C)n1-c1ccccc1 (configuration not stated),.,.,.,.,/,/,/,/
COc1cccc(-c2nc(-c3ccccc3)no2)c1,.,.,.,.,/,/,/,/
COc1cc(/C=C2\N=C(c3ccccc3)OC2=O)ccc1OCc1c(C)no[n+]1[O-],10,.,.,.,.,.,.,.
CCCCN1C(N)=NC[C@@H]1Cc1ccc(O)cc1,.,.,.,.,.,.,.,.
Cc1ccc(S(=O)(=O)NN2C(=O)/C(=C/c3cccs3)SC2=S)cc1,.,.,.,.,.,.,.,.
COc1cccc(C(C(=O)NC(C)(C)C)N(C(=O)CCC(=O)Nc2cc(C)on2)C(C)(C)C)c1OC (configuration not stated),.,.,.,.,.,.,.,.
CC(C)(CNC(=O)c1cccc(S(=O)(=O)Nc2ccc(Br)cc2)c1)N1CCOCC1,.,.,.,.,/,/,/,/
CC(C)(C)CN1C(N)=NC[C@@H]1Cc1ccc(O)cc1,.,.,.,.,.,.,.,.
O=C(c1ccc(Cl)cc1)N(Cc1ccccc1F)N1C(=O)CCCC1=O,.,.,.,.,/,/,/,/
Cc1ccc(CS(=O)(=O)Cc2ccc(C(=O)NCc3ccco3)o2)cc1,.,.,.,.,/,/,/,/
COc1ccc(-n2ncc3c2CC(C)(C)CC3NC(=O)c2cnc(C)cn2)cc1 (configuration not stated),.,.,.,.,.,.,.,.
N#Cc1ccc(S(=O)(=O)NCC2CCN(C(=O)C(=O)c3cc4ccccc4o3)CC2)cc1,/,/,/,.,/,/,/,/
CCOC(=O)/C=C/[C@H]1CC(c2ccccc2)(c2ccccc2)CO1,.,.,.,.,/,/,/,/
COCC(=O)Nc1cc(C)cn(Cc2cccc(C(F)(F)F)c2)c1=O,.,.,.,.,/,/,/,/
O=c1[nH]c(C2CCN(S(=O)(=O)c3ccc4c(c3)OCCO4)CC2)nc2c1nnn2Cc1ccc(F)cc1,.,.,.,.,.,.,.,.
CCN(CC)C(=O)CC[C@@H]1CC[C@]2(CCCN(S(C)(=O)=O)C2)O1,/,/,/,.,/,/,/,/
